13 compounds from PubChem BioAssay (NCI) can be followed below.

Test systems include SR leukemia; RPMI-8226 leukemia; OVCAR-8 ovarian; OVCAR-5 ovarian; OVCAR-4 ovarian; SK-OV-3 ovarian; IGROV1 ovarian; OVCAR-3 ovarian; HS 578T breast; NCI/ADR-RES ovarian.
Holding throughout (experiment): NCI-60 one-dose screen, 48 h (100 = growth as untreated, 0 = no growth, -100 = all killed)
Details in all cases: 10 µM unless noted

This is part of a sample that, as a whole, favours compounds with a hit. Of some 83,000 tested, about 20% had one in any assay.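 Interpretation: 100, growth as untreated; towards 0, rising growth inhibition; 0, no net growth; 0 to -100, cell death. Compounds scoring below 10 were considered active.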 A number with no mark means an inactive call. The source made the active and inactive calls.

`O=C(Nc1cc(C(F)(F)F)cc(C(F)(F)F)c1)Nc1ccc(OCc2nnc(-c3ccc(Cl)cc3)o2)c(F)c1`: the growth is 0.985% (active) in the test with SR leukemia; 3.52% (active) with RPMI-8226 leukemia; 10.6% in the test on OVCAR-8 ovarian; -5.15% (active) in the test on OVCAR-5 ovarian; 24% in the test on OVCAR-4 ovarian; 5.55% (active) in the test with SK-OV-3 ovarian. In addition, the growth is 32.7% in the test on IGROV1 ovarian, 16% in the test with OVCAR-3 ovarian, 28.1% with HS 578T breast and 4.95% (active) in the test on NCI/ADR-RES ovarian.
`COc1cccc(/C=C/C(=O)c2sc(Nc3ccc(O)cc3)nc2C)c1`: the growth is 35.8% in the test with SR leukemia; 4.79% (active) in the test on RPMI-8226 leukemia; 99.4% in the test with OVCAR-8 ovarian; 111% in the test with OVCAR-5 ovarian; 96.9% in the test on OVCAR-4 ovarian; 103% with SK-OV-3 ovarian. Moreover, the growth in the test on IGROV1 ovarian was 88.1%; with OVCAR-3 ovarian it was 75.7%; with HS 578T breast, 103%; with NCI/ADR-RES ovarian it was 99%.
In the case of `CCN(C(=O)c1cc2ncccc2[nH]1)[C@H]1CCC[C@@H](NCc2cccc(F)c2)C1`, the growth in the test with SR leukemia was 99.6%; in the test with RPMI-8226 leukemia it was 91.8%; in the test with OVCAR-8 ovarian, 103%; in the test on OVCAR-5 ovarian, 81.6%; in the test with OVCAR-4 ovarian, 104%; in the test on SK-OV-3 ovarian, 103%. Besides, the growth with IGROV1 ovarian is 91.1%; with OVCAR-3 ovarian, 95.7%; with HS 578T breast it was 109%; in the test with NCI/ADR-RES ovarian, 89.1%.
For `COc1ncc(-c2ccc3ncnc(Nc4cccc(Cl)c4)c3c2)cc1NS(=O)(=O)C1CC1`, the growth is 46.9% in the test on SR leukemia; 26.7% in the test with RPMI-8226 leukemia; 41.7% with OVCAR-8 ovarian; 28% in the test on OVCAR-5 ovarian; 34.8% in the test with OVCAR-4 ovarian; 8.08% (active) with SK-OV-3 ovarian. The growth is -38.6% (active) with IGROV1 ovarian, 20.1% in the test with OVCAR-3 ovarian, 13.6% in the test on HS 578T breast and 40.8% with NCI/ADR-RES ovarian.
Consider `Nc1nn2cc(-c3ccc(Cl)s3)nc2c2ccccc12`, for which the growth in the test on SR leukemia was 49.7%; with RPMI-8226 leukemia, 92%; in the test with OVCAR-8 ovarian, 105%; with OVCAR-5 ovarian, 79.1%; in the test with OVCAR-4 ovarian, 87.5%; with SK-OV-3 ovarian, 103%. Moreover, the growth with IGROV1 ovarian is 44.7%; in the test with OVCAR-3 ovarian, 77.8%; in the test on HS 578T breast, 96.7%; in the test with NCI/ADR-RES ovarian, 86.7%.
In the case of `COc1ccc(-c2nc3sccn3c2-c2ccnc(NCCCNS(=O)(=O)c3ccc(F)cc3)n2)cc1`, the growth was 14.8% in the test with SR leukemia; 5.74% (active) in the test with RPMI-8226 leukemia; 6.98% (active) in the test on OVCAR-8 ovarian; 77% in the test on OVCAR-5 ovarian; 17.1% in the test with OVCAR-4 ovarian; 39.5% in the test with SK-OV-3 ovarian. In addition, the growth with IGROV1 ovarian was 16.3%; in the test with OVCAR-3 ovarian, 20.9%; in the test with NCI/ADR-RES ovarian it was -5.58% (active).
Turning to `COc1cccc(-c2nc3sccn3c2-c2ccnc(NCCCNS(=O)(=O)c3ccccc3)n2)c1`, the growth in the test on SR leukemia is 50.7%; with RPMI-8226 leukemia, 28%; in the test on OVCAR-8 ovarian, 29.6%; in the test with OVCAR-5 ovarian, 128%; in the test on OVCAR-4 ovarian, 55.7%; in the test on SK-OV-3 ovarian it was 73%. Also, the growth in the test with IGROV1 ovarian is 55.3%; in the test with OVCAR-3 ovarian, 48.2%; in the test on NCI/ADR-RES ovarian, 23.1%.
Regarding `O=c1oc2c([nH]c3ccc4ccccc4c32)c2ccccc12`, the growth was 102% in the test on SR leukemia; 103% in the test on RPMI-8226 leukemia; 104% in the test on OVCAR-8 ovarian; 112% in the test on OVCAR-5 ovarian; 109% with OVCAR-4 ovarian; 107% in the test on SK-OV-3 ovarian. For the same compound, the growth in the test with IGROV1 ovarian is 118%; in the test with OVCAR-3 ovarian, 109%; with NCI/ADR-RES ovarian it was 104%.
Take `COc1cccc(C2CC(=O)Nc3c2c(C)nn3-c2nc3ccccc3[nH]2)c1OC` (configuration not stated): the growth was 33.2% in the test with SR leukemia; 70.4% in the test with RPMI-8226 leukemia; 55% with OVCAR-8 ovarian; 114% in the test with OVCAR-5 ovarian; 74.4% in the test on OVCAR-4 ovarian; 79.9% in the test on SK-OV-3 ovarian. Moreover, the growth is 3.88% (active) in the test with IGROV1 ovarian, 74% with OVCAR-3 ovarian and 73.2% with NCI/ADR-RES ovarian.
With `CCCCCC(=O)OCc1ccccc1`, the growth in the test with SR leukemia was 85.4%; in the test on RPMI-8226 leukemia, 102%; with OVCAR-8 ovarian, 102%; with OVCAR-5 ovarian, 105%; in the test with OVCAR-4 ovarian it was 110%; in the test with SK-OV-3 ovarian, 93.7%. Moreover, the growth with IGROV1 ovarian is 96.7%; in the test with OVCAR-3 ovarian, 102%; in the test on NCI/ADR-RES ovarian it was 100%.
Take `NC(=O)NC(=O)/C=C/C(=O)OCCCl`: the growth in the test on SR leukemia is 96.8%; in the test on RPMI-8226 leukemia it was 93.3%; in the test with OVCAR-8 ovarian, 90.7%; in the test on OVCAR-5 ovarian, 96.9%; in the test with OVCAR-4 ovarian, 107%; in the test on SK-OV-3 ovarian, 105%. Moreover, the growth was 109% in the test with IGROV1 ovarian, 106% in the test with OVCAR-3 ovarian and 109% with NCI/ADR-RES ovarian.
As to `c1ccc(CCn2nnc3c(Nc4ccc(N5CCOCC5)cc4)ncnc32)cc1`, the growth was 36% with SR leukemia; 68.2% in the test with RPMI-8226 leukemia; 86.2% with OVCAR-8 ovarian; 88.1% in the test with OVCAR-5 ovarian; 89.3% in the test on OVCAR-4 ovarian; 93.1% with SK-OV-3 ovarian. For the same compound, the figures for the growth in the test with IGROV1 ovarian, with OVCAR-3 ovarian and in the test on NCI/ADR-RES ovarian were 95.3%, 85.9% and 78.8%, respectively.
For `Cc1ccc(S(=O)(=O)NCCCNc2nccc(-c3c(-c4ccccc4)nc4sccn34)n2)cc1`, the growth with SR leukemia is 33.9%; in the test on RPMI-8226 leukemia, 25.6%; in the test with OVCAR-8 ovarian, 37.9%; with OVCAR-5 ovarian it was 117%; in the test with OVCAR-4 ovarian it was 48.4%; in the test on SK-OV-3 ovarian, 57.9%. Moreover, the growth with IGROV1 ovarian is 35.7%; in the test with OVCAR-3 ovarian, 38%; with NCI/ADR-RES ovarian, 49%.
